In PubChem BioAssay (EPA / NIEHS):
“And” between values parts separate entries of the source, which are not always exact repeats. Equal entries are not always repeated. More than one record can exist for a structure, and the calls need not agree. The source made the active and inactive calls. The calls were made as follows: active = hit-call score of the fitted dose curve at least 0.9, where 1 is the maximum; inactive = score below 0.9.

Tests used:
[1] = APR_HepG2_P-H2AX_72hr: Apredica 72-hour HepG2 Assay for H2AX Phosphorylation (AID 2282916); details: imaging, actives raise or lower the signal;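 also: phospho-histone H2A.x immunostain intensity per cell marking DNA damage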
Method in brief: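 Following 72 hr treatment with 0.39–200 uM compound, HepG2 cells were formaldehyde-fixed, permeabilized and stained for phospho-H2A.x; signal was measured by high-content imaging and fitted bidirectionally against DMSO controls.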

[2] = APR_HepG2_MitoMembPot_72hr: Apredica 72-hour HepG2 Assay for Mitochondrial Membrane Potential (AID 2282917); details: imaging, actives raise or lower the signal
Method in brief: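 Membrane potential read by MitoTracker Red CMXRos (250 nM, 30 min, pre-fixation) fluorescence imaging of HepG2 after 72 hr exposure. Ten concentrations, 0.39–200 uM, duplicate wells, 0.5% DMSO; fitted in both directions against DMSO baseline.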

[3] = APR_HepG2_MitoticArrest_72hr: Apredica 72-hour HepG2 Assay for Mitotic Arrest (AID 2282918); details: high-content imaging, actives raise or lower the signal
Method in brief: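 HepG2, 72 hr exposure, 0.39–200 uM in duplicate, 0.5% v/v DMSO final. Formaldehyde-fixed, Triton-permeabilized, anti-phospho-histone H3/FITC plus Hoechst. ArrayScan imaging at 20x; curves fit bidirectionally against DMSO baseline.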

[4] = APR_HepG2_MicrotubuleCSK_72hr: Apredica 72-hour HepG2 Assay for Microtubule CSK Stabilty (AID 2282919); details: HepG2 microtubule cytoskeleton, high-content imaging, actives raise or lower the signal
Method in brief: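 Read-out is tubulin fluorescence intensity from high-content imaging of HepG2 cells, with nuclei identified by Hoechst 33342. Treatment lasts 72 h at 0.39–200 uM, and curves are fitted bidirectionally against the DMSO negative control.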

[5] = APR_HepG2_P-H2AX_24hr: Apredica 24-hour HepG2 Assay for H2AX Phosphorylation (AID 2282920); details: high-content imaging, actives raise or lower the signal
Method in brief: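 HCS fluorescence imaging of phospho-H2A.x immunostain (with Hoechst 33342 nuclear counterstain) in HepG2 after 24 hr compound exposure; 10 concentrations, 0.39–200 uM, duplicate wells, 0.5% v/v DMSO. Gain or loss of signal fitted relative to DMSO baseline.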

[6] = APR_HepG2_StressKinase_72hr: Apredica 72-hour HepG2 Assay for Stress Kinase (AID 2282921); details: HepG2 stress kinase (phospho-c-Jun) imaging, actives raise or lower the signal
Method in brief: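 Fluorescence intensity of Cy3-tagged anti-phospho-c-Jun antibody, quantified per cell from Hoechst-defined nuclei across six images per well, served as the read-out following 72 h exposure (0.39–200 uM, 0.5% v/v DMSO).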

[7] = APR_HepG2_StressKinase_24hr: Apredica 24-hour HepG2 Assay for Stress Kinase (AID 2282922); details: HepG2 stress kinase (phospho-c-Jun) imaging, actives raise or lower the signal
Method in brief: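 HepG2, 24 hr dosing, 0.39–200 uM in duplicate, 0.5% DMSO; formaldehyde fix (3.7%), 0.5% Triton X-100; anti-phospho-c-Jun + Cy3 secondary, Hoechst counterstain; ArrayScan imaging; bidirectional curve fit vs DMSO baseline.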

[8] = APR_HepG2_p53Act_72hr: Apredica 72-hour HepG2 Assay for p53 Activation (AID 2282923); details: high-content imaging, actives raise or lower the signal;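 also: average cellular p53 protein immunofluorescence intensity in HepG2 cells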
Method in brief: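 HepG2 monolayers receive test compounds in duplicate at ten concentrations (0.39 through 200 uM) for 72 hr. They are then formaldehyde-fixed, antibody-labelled for p53, Hoechst-stained and imaged, with activity fitted bidirectionally versus DMSO.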

[9] = APR_HepG2_MitoMass_72hr: Apredica 72-hour HepG2 Assay for Mitochondrial Mass (AID 2282924); details: high-content imaging, actives raise or lower the signal;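 also: MitoTracker Red CMXRos stain intensity per cell imaged as mitochondrial mass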
Method in brief: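 HepG2, 72 hr cmpd, 10 conc 0.39–200 uM in dup, DMSO 0.5% v/v. MitoTracker Red CMXRos 250 nM 30 min pre-fix; formaldehyde 3.7% fix 30 min RT. HCS imaging, gain/loss fit vs DMSO.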

[10] = ATG_CRE_CIS: Attagene CIS-FACTORIAL HepG2 Assay for human cAMP Responsive Element (CRE) binding protein 3 (AID 2282926); details: HepG2 CRE cis-reporter, Attagene multiplexed mRNA; actives raise or lower the signal
Method in brief: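 Endogenous CRE-binding activity in HepG2 is reported through a cis-regulated transfected reporter. Following a day of exposure, mRNA levels are determined by reverse transcription PCR and fluorescent fragment analysis; fits run in both directions versus DMSO.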

[11] = target: CCAAT/enhancer-binding protein beta (Homo sapiens) (UniProt P17676); assay: ATG_C_EBP_CIS: Attagene CIS-FACTORIAL HepG2 Assay for human CCAAT/Enhancer Binding Protein (C/EBP) beta (AID 2282927); details: HepG2 Attagene cis-factorial transcription factor reporter; actives raise or lower the signal
Method in brief: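 Changes in reporter mRNA, rather than exogenous chimeric receptor activity, reflect native C/EBP signalling in transfected HepG2 cells dosed for 24 h; transcripts are detected by RT-PCR and capillary electrophoresis.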

[12] = ATG_CMV_CIS: Attagene CIS-FACTORIAL HepG2 Assay for human CMV (Internal Marker) (AID 2282928); details: HepG2 CMV promoter reporter, transcription factor profiling; actives raise or lower the signal;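 also: endpoint acts as a background internal control marker rather than a target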
Method in brief: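 CMV internal-marker background readout in transiently transfected HepG2 cells bearing cis-regulated reporter units. Reporter mRNA is measured 24 h after dosing by RT-PCR and capillary electrophoresis, with bidirectional fitting against DMSO.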

[13] = ATG_DR4_LXR_CIS: Attagene CIS-FACTORIAL HepG2 Assay for human Liver X Receptor (LXR), DR4 submotif (AID 2282929); details: HepG2 Attagene DR4 cis-reporter, mRNA transcription; actives raise or lower the signal
Method in brief: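 Measures endogenous transcription factor activity via a DR4-driven reporter transcript in human HepG2 cells. Compounds incubated 24 h; mRNA quantified by RT-PCR and capillary electrophoresis, analysed as gain or loss of signal versus DMSO.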

[14] = target: Aryl hydrocarbon receptor (Homo sapiens) (UniProt P35869); assay: ATG_Ahr_CIS: Attagene CIS-FACTORIAL HepG2 Assay for human Aryl Hydrocarbon Receptor (Ahr) (AID 2282930); details: HepG2 AhR cis-factorial reporter transcription; actives raise or lower the signal
Method in brief: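 HepG2, transient MRTU (cis) transfection, 24 h exposure. RNA → cDNA → PCR → 6-FAM primer extension → HpaI 2 h 37 C → CE. Fit: bidirectional, DMSO baseline.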

[15] = ATG_AP_1_CIS: Attagene CIS-FACTORIAL HepG2 Assay for human Activator Protein 1 (AP-1) (AID 2282931); details: HepG2 Attagene cis-factorial AP-1 reporter mRNA; actives raise or lower the signal
Method in brief: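 Bidirectional concentration-response fitting against DMSO controls. Underlying signal: reporter mRNA from cis-promoter constructs in transiently transfected HepG2, measured after 24 h by RT-PCR and capillary electrophoresis.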

[16] = ATG_AP_2_CIS: Attagene CIS-FACTORIAL HepG2 Assay for human Activator Protein 2 (AP-2) (AID 2282932); details: HepG2 AP-2 cis-reporter, Attagene transcription factor profiling; actives raise or lower the signal
Method in brief: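 Step one: transient transfection of HepG2 with reporter transcription units. Step two: 24 h chemical exposure. Step three: RNA extraction, RT-PCR, labelled fragment analysis by capillary electrophoresis; DMSO serves as baseline.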

[17] = ATG_BRE_CIS: Attagene CIS-FACTORIAL HepG2 Assay for human Bone Morphogenetic Protein (BMP) Response Element (BRE) (AID 2282933); details: HepG2 BMP response element reporter, Attagene transcription factor profiling; actives raise or lower the signal
Method in brief: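 After a 24 h chemical treatment, transiently transfected HepG2 cells were lysed for RNA; reporter transcripts were quantified by fluorescent RT-PCR and capillary electrophoresis, normalised to DMSO.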

[18] = target: Retinoic acid receptor alpha (Homo sapiens) (UniProt P10276); assay: ATG_DR5_RAR_CIS: Attagene CIS-FACTORIAL HepG2 Assay for human Retinoic Acid Receptor Alpha (RARE), DR5 submotif (AID 2282934); details: HepG2 Attagene cis-factorial RARE DR5 reporter, mRNA; actives raise or lower the signal;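 as to AC50: reporter responds to endogenous RAR alpha beta and gamma in HepG2 not RARA alone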
Method in brief: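 HepG2, transient cis-reporter transfection, 24 h exposure. mRNA readout: RT-PCR, FAM label, HpaI cut, capillary electrophoresis. DMSO baseline, gain/loss fitting.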

[19] = target: Transcription factor E2F1 (Homo sapiens) (UniProt Q01094); assay: ATG_E2F_CIS: Attagene CIS-FACTORIAL HepG2 Assay for human E2F Transcription Factor 1 (AID 2282935); details: HepG2 Attagene cis-reporter, E2F reporter RNA transcripts; actives raise or lower the signal
Method in brief: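 Total RNA from 24 h-treated, reporter-transfected HepG2 cells undergoes DNase I treatment, oligo(dT) reverse transcription, PCR and 6-FAM primer extension before capillary electrophoresis.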

[20] = APR_HepG2_NuclearSize_72hr: Apredica 72-hour HepG2 Assay for Nuclear Size (AID 2282925); details: high-content imaging, actives raise or lower the signal
Method in brief: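 HepG2; cpd 0.39–200 uM, 10 conc, duplicate; 72 h; DMSO 0.5% v/v; fix 3.7% formaldehyde 30 min RT; Triton permeabilization; Hoechst 2 ug/mL; HCS imaging 20x; nuclear diameter; gain/loss fit vs DMSO.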

Measured: AC50

Chain of Aryl hydrocarbon receptor (Homo sapiens) (P35869 whole entry, looked up): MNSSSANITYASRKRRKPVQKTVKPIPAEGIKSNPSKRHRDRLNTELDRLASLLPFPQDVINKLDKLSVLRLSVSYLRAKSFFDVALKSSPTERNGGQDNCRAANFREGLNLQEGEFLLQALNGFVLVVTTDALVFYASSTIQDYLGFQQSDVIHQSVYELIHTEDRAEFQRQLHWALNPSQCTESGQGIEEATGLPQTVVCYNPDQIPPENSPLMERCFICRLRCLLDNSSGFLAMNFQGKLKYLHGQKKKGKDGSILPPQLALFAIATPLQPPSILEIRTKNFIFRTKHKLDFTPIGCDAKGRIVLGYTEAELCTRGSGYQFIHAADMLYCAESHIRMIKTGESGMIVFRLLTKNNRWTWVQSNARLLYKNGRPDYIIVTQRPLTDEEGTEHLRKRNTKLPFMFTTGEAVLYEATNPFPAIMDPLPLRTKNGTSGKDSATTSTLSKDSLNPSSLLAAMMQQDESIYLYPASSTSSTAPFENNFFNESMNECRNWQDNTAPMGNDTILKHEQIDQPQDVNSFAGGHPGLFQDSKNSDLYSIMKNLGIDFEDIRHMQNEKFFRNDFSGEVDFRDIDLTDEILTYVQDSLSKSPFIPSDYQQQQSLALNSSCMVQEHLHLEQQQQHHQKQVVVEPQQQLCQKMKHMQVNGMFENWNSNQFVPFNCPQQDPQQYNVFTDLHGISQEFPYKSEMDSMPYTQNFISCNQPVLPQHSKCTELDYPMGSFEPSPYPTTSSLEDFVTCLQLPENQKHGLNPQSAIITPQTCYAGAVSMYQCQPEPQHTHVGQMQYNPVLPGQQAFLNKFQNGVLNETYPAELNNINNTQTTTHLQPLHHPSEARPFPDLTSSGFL
Chain of CCAAT/enhancer-binding protein beta (Homo sapiens) (P17676 whole entry, looked up): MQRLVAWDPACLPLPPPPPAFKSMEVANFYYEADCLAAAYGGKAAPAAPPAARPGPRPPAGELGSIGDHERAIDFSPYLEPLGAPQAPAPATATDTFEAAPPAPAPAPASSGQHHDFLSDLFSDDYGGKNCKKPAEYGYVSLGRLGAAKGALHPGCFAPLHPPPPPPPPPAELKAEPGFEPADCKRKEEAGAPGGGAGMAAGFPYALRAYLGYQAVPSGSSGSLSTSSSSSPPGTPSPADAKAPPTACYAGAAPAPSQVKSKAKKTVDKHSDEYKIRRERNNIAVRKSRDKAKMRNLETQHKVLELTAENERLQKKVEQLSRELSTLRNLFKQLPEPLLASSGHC
Chain of Transcription factor E2F1 (Homo sapiens) (Q01094 whole entry, looked up): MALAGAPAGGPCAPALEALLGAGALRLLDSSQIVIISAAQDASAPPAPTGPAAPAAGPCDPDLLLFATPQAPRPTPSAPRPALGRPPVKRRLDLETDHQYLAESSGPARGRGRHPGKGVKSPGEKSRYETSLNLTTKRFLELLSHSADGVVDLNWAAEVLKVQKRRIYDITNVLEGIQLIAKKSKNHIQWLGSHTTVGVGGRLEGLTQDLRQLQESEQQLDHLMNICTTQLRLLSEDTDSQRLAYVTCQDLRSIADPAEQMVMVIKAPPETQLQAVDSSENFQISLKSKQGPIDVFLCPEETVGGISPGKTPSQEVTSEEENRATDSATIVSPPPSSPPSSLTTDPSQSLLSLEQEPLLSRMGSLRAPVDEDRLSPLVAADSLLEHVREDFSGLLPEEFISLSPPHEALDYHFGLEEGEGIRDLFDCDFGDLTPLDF
Chain of Retinoic acid receptor alpha (Homo sapiens) (P10276 whole entry, looked up): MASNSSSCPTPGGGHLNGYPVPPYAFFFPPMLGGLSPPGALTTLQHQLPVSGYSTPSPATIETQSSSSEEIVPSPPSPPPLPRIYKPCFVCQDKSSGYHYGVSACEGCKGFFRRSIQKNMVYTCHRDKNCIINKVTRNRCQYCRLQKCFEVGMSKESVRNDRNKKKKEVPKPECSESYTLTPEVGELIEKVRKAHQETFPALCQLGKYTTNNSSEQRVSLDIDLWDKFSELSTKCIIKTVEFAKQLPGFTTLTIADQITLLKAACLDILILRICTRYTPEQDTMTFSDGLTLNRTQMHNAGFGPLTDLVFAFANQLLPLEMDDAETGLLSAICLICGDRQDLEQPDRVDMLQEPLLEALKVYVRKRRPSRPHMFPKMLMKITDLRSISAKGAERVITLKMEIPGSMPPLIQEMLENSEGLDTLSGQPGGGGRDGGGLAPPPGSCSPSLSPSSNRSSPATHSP

c1ccc(-c2ccccc2)cc1
not listed: [20]
inactive: all other assays above

Oc1ccc(Cl)cc1Cl
not listed: [15]
inactive: all other assays above

Cc1cc2c3c(c1)C(c1ccccc1)=N[C@@H](NC(=O)c1ccncc1)C(=O)N3CC2
active: [10] 100 µM | [12] 100 µM | [13] 161 µM
not listed: [15]
inactive: all other assays above

CCOC(=O)C(O)(c1ccc(Cl)cc1)c1ccc(Cl)cc1
active: [1] 48.1 µM | [3] 48.5 µM | [5] 77.5 µM | [8] 49.4 µM | [20] 105 µM | [13] 8.72 µM | [14] 8.63 µM
not listed: [15]
inactive: all other assays above

CCCCCCCCCc1ccc(O)cc1
active: [13] 30.2 µM and 11.1 µM | [16] 169 µM | [17] 55.7 µM
inactive: [1] | [2] | [3] | [4] | [5] | [6] | [7] | [8] | [9] | [20] | [11] | [12] | [13] | [14] | [16] | [17] | [18] | [19]

Cc1ccccc1O
active: [15] 140 µM
not listed: [10]
inactive: all other assays above

C[C@]12CCC(=O)C=C1CC[C@@H]1[C@@H]2CC[C@]2(C)C(=O)CC[C@@H]12
inactive: [1] | [2] | [3] | [4] | [5] | [6] | [7] | [8] | [9] | [10] | [11] | [12] | [13] | [14] | [16] | [17] | [18] | [19]
active: [13] 161 µM and 167 µM | [14] 49.8 µM | [16] 45.1 µM | [18] 36.7 µM and 27.5 µM

CCCN(CCC)N=O
not listed: [20]
inactive: all other assays above

N#Cc1ccc(N(CC(N)=O)CC(F)(F)F)cc1C(F)(F)F
active: [18] 1.56 µM
not listed: [15]
inactive: all other assays above

CN(C)CCO
not listed: [15] | [20]
inactive: all other assays above

CCSC(=O)N(CC)C1CCCCC1
not listed: [8] | [15] | [18] | [20]
inactive: all other assays above

CC(c1ccc(O)cc1)(c1ccc(O)cc1)c1ccc(O)cc1
active: [1] 95.4 µM | [3] 105 µM | [5] 111 µM | [8] 110 µM | [9] 170 µM | [12] 20.2 µM | [13] 7.38 µM | [16] 18.1 µM | [17] 18.3 µM
inactive: [2] | [4] | [6] | [7] | [11] | [14] | [18] | [19]

Cc1ccc(O)c(C)c1
not listed: [10] | [15] | [20]
inactive: all other assays above
